# Source: the supplement of paper PMC6897291
# Test system: RIVA
# Assay: growth inhibition by drug alone (1 - RLU/untreated control) (fraction); higher = stronger inhibition
# Settings: 177Lu-lilotomab satetraxetan 0 ug/ml
# Description: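 RIVA (RI-1) ABC-DLBCL cells were pretreated or not for 18 h with 0.5 ug/ml 177Lu-lilotomab satetraxetan (600 MBq/mg), washed and seeded (3000 cells/well) on 384-well plates pre-printed with the Selleck Cambridge Cancer Compound library. Viability was read by RealTime-Glo luminescence on days 3-6 after seeding. Effect = 1 - RLU/mean RLU of the 48 untreated no-drug control wells per plate; Bliss score = (M-E)/(1-Fa).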
SMILES,"growth inhibition by drug alone (10 nM, time (day): 3)","growth inhibition by drug alone (10 nM, time (day): 4)","growth inhibition by drug alone (10 nM, time (day): 5)","growth inhibition by drug alone (10 nM, time (day): 6)","growth inhibition by drug alone (100 nM, time (day): 3)","growth inhibition by drug alone (100 nM, time (day): 4)","growth inhibition by drug alone (100 nM, time (day): 5)","growth inhibition by drug alone (100 nM, time (day): 6)"
Nc1cc(C(F)(F)F)c(-c2cc(N3CCOCC3)nc(N3CCOCC3)n2)cn1,-0.24,-0.261,-0.283,-0.377,-0.244,-0.324,-0.245,-0.359
Cc1csc(-c2nnc(Nc3ccc(Oc4ncccc4-c4ccnc(N)n4)cc3)c3ccccc23)c1,0.0279,-0.0253,0.0704,0.206,-0.211,-0.208,-0.145,-0.0126
O=C(Nc1ncc([N+](=O)[O-])s1)c1ccc([N+](=O)[O-])c(Cl)c1,0.137,0.114,0.0837,0.0697,-0.0662,-0.0483,-0.0824,-0.14
CC(NC(=O)c1ccccc1/N=C/c1c(O)ccc2ccccc12)c1ccccc1 (stereo not given) [Sirtinol],-0.0251,0.00147,-0.0621,-0.367,-0.00236,-0.00311,-0.00892,-0.099
COc1ccc(S(=O)(=O)Nc2cccnc2Nc2ccc(O)cc2)cc1,-0.0856,-0.157,-0.215,-0.37,-0.353,-0.364,-0.406,-0.581
